Rab9 prom act – activators of Rab9 promoter; AID 485297; 320,000 compounds, 2.8% hits; Huh7 Rab9 promoter-luciferase reporter, luminescence, 24 h; Potency, µM (highest dose often 9.22 µM), for inactives: at the top dose activation, negative = inhibition, actives largely listed as activators; note: % of control where 0% means no effect; nearly all actives have a fitted effect of over 60% in size
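Huh7 reporter line, Rab9 promoter upstream of luciferase. Compound exposure 24 h at 37 °C in reduced-serum medium with 10% FBS. Read-out: luminescence.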
SMN2 splice enh – SMN2 splice variant enhancement | HEK293 SMN2-luciferase splicing reporter, luminescence, 30-36 h | Potency, µM (series often up to 46.1 µM), for inactives: at the highest dose activity change, positive = activation, most hits filed as activators | 210,000 compounds, 2.8% hits | AID 1458; note: % of control where 0% means no effect; nearly all actives have a fitted effect of over 55% in size
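HEK293 cells carry an SMN2 minigene-luciferase reporter in which exon 7 inclusion puts luciferase in frame. Cells were seeded at 2000 cells/well, attached for 10-12 hours, then exposed to compounds for 30-36 hours at 37C before ONE-Glo luminescence.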
FLuc counter – firefly luciferase modulation, counter-screen for miR-21 project. P08659. purified FLuc, Km substrates, luminescence inhibition. Potency, µM (highest dose often 57.5 µM), for inactives: at the top dose activity change, negative = inhibition, actives largely listed as inhibitors. 360,000 compounds, 6.9% hits;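 note: plate controls were vehicle for no effect and reference inhibitor for full effect; nearly all actives have a fitted effect of over 55% in size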
Target sequence (P08659 whole entry, looked up): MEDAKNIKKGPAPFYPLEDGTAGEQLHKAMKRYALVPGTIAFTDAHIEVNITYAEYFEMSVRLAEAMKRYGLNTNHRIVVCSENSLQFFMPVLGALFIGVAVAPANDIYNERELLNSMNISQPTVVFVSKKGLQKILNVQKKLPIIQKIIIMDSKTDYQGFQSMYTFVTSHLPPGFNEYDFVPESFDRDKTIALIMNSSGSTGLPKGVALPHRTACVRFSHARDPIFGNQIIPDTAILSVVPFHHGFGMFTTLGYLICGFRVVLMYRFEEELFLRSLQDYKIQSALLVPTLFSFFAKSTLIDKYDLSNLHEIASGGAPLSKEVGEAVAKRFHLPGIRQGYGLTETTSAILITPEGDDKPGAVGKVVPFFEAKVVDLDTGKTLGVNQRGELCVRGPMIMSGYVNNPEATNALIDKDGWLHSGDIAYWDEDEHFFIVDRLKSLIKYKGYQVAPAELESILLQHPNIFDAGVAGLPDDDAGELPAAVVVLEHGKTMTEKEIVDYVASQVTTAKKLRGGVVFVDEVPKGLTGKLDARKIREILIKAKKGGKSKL
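Purified P. pyralis luciferase, 10 nM final, with Km-level 10 uM D-luciferin and 10 uM ATP in 50 mM Tris acetate pH 7.5, 10 mM Mg acetate, 0.01% Tween-20, 0.05% BSA; 6-point qHTS titration about 60 µM downward; luminescence read.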
NPC1 prom act – activators of NPC1 promoter. 320,000 compounds, 2.4% hits. Potency, µM (top dose mostly 9.22 µM), for inactives: at the highest dose activation, hits mostly activators. Huh7 NPC1 promoter luciferase reporter, 24 h; note: % of control where 0% means no effect; nearly all actives have a fitted effect of over 60% in size
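NPC1 promoter–luciferase Huh7 cells; 24 h compound; luminescence.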
ELG1 repair inh – blocks ELG1-dependent DNA repair in HEK293T cells; HEK293T ELG1-luciferase reporter, luminescence, 16 h; DNA damage induced by 5-fluorouridine; 330,000 compounds, 2.3% hits; Potency, µM (titrated, usually from 46.1 µM), for inactives: top-dose activity change, negative = inhibition, hits mostly inhibitors; note: % is set by controls: 0 for no effect and ±100 for the full control effect; nearly all actives have a fitted effect of over 55% in size
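Luminescence from the luciferase reporter, measured 30 min after ONE-Glo reagent at room temperature, was the read-out. Beforehand, 2,000 cells per well were exposed for 16 hr at 37 °C to 5-fluorouridine together with compound or vehicle.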
ELG1 genotoxic – genotoxicity induction in ELG1-luciferase HEK293T cells; 330,000 compounds, 1.3% hits; AID 504466; Potency, µM (highest dose often 46 µM), for the others: top-dose activity change, positive = activation, usual class: activators; HEK293T ELG1-luciferase reporter, luminescence, 16 h; note: % of control where 0% means no effect; nearly all actives have a fitted effect of over 60% in size
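Quantitative HTS format in 1536-well plates. HEK293T ELG1-luciferase reporter cells receive test compound and are incubated 16 hr at 37 °C, 5% CO2; ONE-Glo added, 30 min room temperature, then luminescence read.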
* = called active by the depositor; ? = inconclusive; / = no result shown; [ ] = remark or other dose. Shown are actives, neighbours in structure and some others; about 9.4% of the full set was active somewhere. Calls come from the whole dose curve; as a rule, active = well fitted curve in the direction sought with a large enough effect; inconclusive = small, poorly fitted or top-dose-only effect, or another doubt; inactive = no such curve, though single readings can be large; an effect the other way counts as inactive or inconclusive. Potency is the fitted concentration of half-maximal effect.

SMILES	Rab9 prom act	SMN2 splice enh	FLuc counter	NPC1 prom act	ELG1 repair inh	ELG1 genotoxic
Cc1ccc2c(=O)cc(C(=O)NCc3ccccc3)oc2c1	/	-25%	-6%	/	/	/
CCCn1cc(S(=O)(=O)c2cccc(Cl)c2)c(=O)c2cc(F)c(N3CCCC3)cc21	/	/	0%	/	/	/
CC(=O)c1ccc(NC(=O)Nc2cccc3ccccc23)cc1	?	/	?	25%	?	?
CCOc1cc(N2CCOCC2)c(OCC)cc1NC(=O)c1nc2nc(C)cc(C)n2n1	-5%	10%	2%	-11%	7.9µM*	-12%
CC1CCc2nc(/C(C#N)=C/c3ccncc3)sc2C1 (stereo not given)	3.2µM*	18µM*	9.5µM*	2.8µM*	?	?
Cc1c(C(=O)N2CCN(Cc3ccc4c(c3)OCO4)CC2)sc2ncnc(N3CCN(c4ccccc4)CC3)c12	-30%	/	-2%	-19%	4.6µM*	-17%
CCOC(=O)c1ccc2ncc(C(=O)OCC)c(Nc3ccc(N4CCOCC4)cc3)c2c1	-3%	-49%	-2%	-1%	10µM*	-14%
Cc1ccc(C(=O)C[n+]2cc(-c3ccc(C)cc3)n3c2CCCCC3)cc1	-27%	-67%	-3%	-39%	16µM*	-8%
CC(C)CC(C)NNC(=O)c1cc2ccccc2[nH]1 (stereo not given)	2%	3%	0%	7%	?	-2%
COC(=O)c1ccc2c(c1)C(=O)/C(=C/c1ccc(C)cc1)O2	?	11µM*	?	?	?	15%
Cc1cccc(N2CCN(C(=O)C3CCCN(S(=O)(=O)c4cnc[nH]4)C3)CC2C)c1 (stereo not given)	-3%	-5%	4%	0%	23µM*	-7%
CCCc1ccc(OC(=O)c2ccc(O)cc2Cl)cc1	1µM*	?	2.4µM*	2µM*	?	?
NC(=O)c1ccsc1NC(=O)c1ccc(N2CCCC2=O)cc1	0.63µM*	18µM*	3µM*	2.2µM*	?	1.6µM*
CC(=O)c1ccc(S(=O)(=O)Nc2ccc(-c3ccc(N4CCCCCC4)nn3)cc2)cc1	/	/	11µM*	/	/	/
COCC(=O)Nc1ccc(C(C)C)cc1	26%	?	24µM*	27%	?	?
O=C(CCc1ccccc1)NCc1nc2cccnc2n1Cc1ccc(F)cc1	/	/	0%	/	/	/
N/C(=N\OC(=O)CCC1CCCC1)c1ccc([N+](=O)[O-])cc1	0%	/	?	-2%	-9%	9%
COc1ccccc1C(=O)NNC(=O)c1cccc(O)c1	?	/	12µM*	?	?	?
CN(Cc1ccccc1)C(=O)c1c[nH]c2ccc(S(=O)(=O)Nc3ccccc3F)cc2c1=O	/	5%	?	/	/	/
C(=C\c1nc(-c2cccnc2)no1)/c1ccccc1	?	/	4.8µM*	28%	?	9%
Cc1ccc2nc(NC(=O)c3ccc(OCC4CCCO4)cc3)sc2c1 (stereo not given)	?	-45%	3µM*	?	?	-6%
Cc1nnc(N/N=C/c2ccc(-c3ccc(Br)cc3)o2)n1N	14%	-23%	?	-1%	2%	3%
Cc1ccc(N2C(=O)CSC23C(=O)N(CC(=O)Nc2ccc(C)cc2C)c2ccccc23)cc1 (stereo not given)	/	/	-9%	/	/	/
CCN(CC)S(=O)(=O)c1cccc(C(=O)OCC(=O)c2ccc3c(c2)OCCO3)c1	1%	-38%	0.54µM*	-2%	-8%	-1%
Clc1ccc(-c2noc(CN3CCOCC3)n2)cc1	3.2µM*	/	?	2µM*	?	?
CCCOc1ccc(OC(=O)c2cn(-c3ccc(OC)cc3)c(=O)c3ccccc23)cc1	/	/	-2%	/	/	/
Nc1c(-c2cccc(Cl)c2)cnn1-c1ccccc1	?	/	17µM*	?	?	18%
CC1CCN(S(=O)(=O)c2ccc3c(ccn3CCC(=O)NCc3ccccc3F)c2)CC1	/	/	-10%	/	/	/
Cc1cccc(NC(=O)c2c(NC(=O)c3ccccc3)sc3c2CCCC3)c1	/	-6%	?	/	/	/
O=C(CSc1nnc(-c2ccccc2)c(-c2ccccc2)n1)NCCc1ccccc1	/	/	-14%	/	/	/

Assay outcomes as filed in PubChem.
